This note sets out measurements from PubChem BioAssay AID1566 (Sanford-Burnham Center for Chemical Genomics, 2009).

The campaign covered roughly 290,000 compounds. About 1,800 (0.62%) were called active. No stated cut-off is given here; in the data, active means inhibition above about 50%; inactive means the rest. The full list was thinned out, with actives kept by preference.

The nature of this assay: NOD2 signaling inhibitors, cell-based, luminescence, uHTS, HEK293 (AID 1566). To be noted: HEK293 NOD2/NF-kB luciferase reporter, at 4 µM, hits give high values.
Broadly, the inhibition is the relative decrease from the control value, in per cent. For the compound `Cn1c(=O)oc2cc(S(=O)(=O)NCCC(=O)NC3CCCC3)ccc21`, the inhibition is -0.1% (inactive).

Regarding `COc1cc(OC)cc(C(=O)N[C@H](C(=O)NCc2ccco2)C(C)C)c1`, the inhibition was 4.8% (inactive).

As for `CN(Cc1nc(Cc2ccccc2F)no1)Cc1cccc2ncccc12`, the inhibition is 19.2% (inactive).

`COCC(=O)Nc1nc2ccc(C)cc2s1`: the inhibition was -98.9% (inactive).

As for `CCCSc1nnc(-c2c[nH]c3ccccc23)n1CC`, the inhibition is -33.8% (inactive).

Regarding `O=C1Nc2ccccc2S/C1=C\C(=O)N1CCCC1`, the inhibition is -4% (inactive).

As for `COc1ccc(Cl)cc1NC(=S)Nc1ccccc1C`, the inhibition is 0.6% (inactive).

Consider `C=CCN=C1NN=C(c2ccc3c(c2)OCCO3)CS1`, for which the inhibition was 37.7% (inactive).

On to `CCN1CCN(C2=C(NS(=O)(=O)c3ccc(C)cc3)C(=O)c3ccccc3C2=O)CC1`, for which the inhibition was 38% (inactive).

As for `Nc1nc(-c2cccs2)c(CC(=O)O)s1`, the inhibition was 4.5% (inactive).

For the compound `COc1ccccc1NC(=O)c1sc2nc(N3CCOCC3)c3c(c2c1N)CCCC3`, the inhibition was 50% (active).

Turning to `Cc1ccc(C)c(NC(=O)CCN2C(=O)c3ccccc3C2=O)c1`, the inhibition was -5.3% (inactive).

Regarding `CCOC(=O)CNC(=O)c1cc(-c2ccc3c(c2)OCCO3)oc1C`, the inhibition was -25% (inactive).

On to `CN(C)C1(CNC(=O)C2CCN(S(=O)(=O)c3cc(Cl)ccc3Cl)CC2)CCCCC1`, for which the inhibition was -8.8% (inactive).

On to `COC(=O)Cc1[nH]n(-c2nc3ccccc3s2)c(=O)c1C(C)=Nc1ccc(Cl)cc1`, for which the inhibition was 6.3% (inactive).

With `COc1ccc(C(C)(C)C)cc1S(=O)(=O)n1ccnc1C`, the inhibition was 9% (inactive).

In the case of `COc1ccc(Nc2cc3n(c(=O)n2)CCc2cc(OC)c(OC)cc2-3)cc1`, the inhibition is -35.6% (inactive).

`Cc1ccc(NC(=O)CSc2ccc3c(c2)OCCO3)c(O)c1`: the inhibition was 54.3% (active).

Turning to `C(=N\Nc1ccccn1)/c1ccc2c(c1)OCCO2`, the inhibition was -125% (inactive).

Turning to `COc1ccc(NC(=O)CN(c2ccc([N+](=O)[O-])cc2)S(=O)(=O)c2ccccc2)cc1`, the inhibition was -17.8% (inactive).

Consider `CC1CCc2c(sc(NC(=O)c3ccco3)c2C(=O)O)C1` (stereo unspecified), for which the inhibition is 36.1% (inactive).

`O=C(Oc1ccccc1C(=O)Nc1ccccc1)c1ccc(Br)c([N+](=O)[O-])c1`: the inhibition is -12.7% (inactive).

Consider `O=C(NC1=C(Nc2ccc(Cl)cc2)C(=O)c2ccccc2C1=O)c1ccccc1`, for which the inhibition was 24.3% (inactive).

As for `CCSc1nc(-c2ccccc2)c(C#N)c(=O)[nH]1`, the inhibition is 20% (inactive).

Consider `CCN(CC)C(=O)C1CCN(S(=O)(=O)c2ccc3c(c2)CCCN3C(=O)C2CCC2)CC1`, for which the inhibition was 23.6% (inactive).

Turning to `COc1ccc(COC(=O)C2=C(C)NC(=O)NC2c2ccc(O)cc2)cc1` (stereo unspecified), the inhibition is 5.6% (inactive).

On to `CCn1c(=O)n(CC)c2cc(S(=O)(=O)N3CCCCC3)c(C)cc21`, for which the inhibition is -12.1% (inactive).

For the compound `c1ccc(-c2ccc(-c3nc(-c4ccccn4)no3)cc2)cc1`, the inhibition was 67% (active).

Consider `CCC(=O)c1ccc(O)c(CC=C(C)C)c1`, for which the inhibition is 54.6% (active).

On to `N#CC1=C(SCc2ccccc2)NC(=O)CC1c1cccc(O)c1` (stereo unspecified), for which the inhibition is 12.9% (inactive).

`O=C(c1cc(-c2cccc(Cl)c2)on1)N1CCCCCC1`: the inhibition is -44.3% (inactive).

As to `CCOc1cccc(-c2nnc3sc(C4CCCCC4)nn23)c1`, the inhibition was 20.8% (inactive).

With `O=C(O)c1cccc(NC(=O)c2cccc(S(=O)(=O)N3CCc4ccccc43)c2)c1`, the inhibition is -26.3% (inactive).

For `Cc1ccc(C(=O)Nc2nnc(S(=O)(=O)N3CCCCCC3)s2)cc1`, the inhibition is 4.6% (inactive).

On to `COc1ccc(O)c(-c2[nH]ncc2C(=O)c2ccccc2C)c1`, for which the inhibition was 5.8% (inactive).

Turning to `CC(OC(=O)Cc1ccc(Cl)cc1)C(=O)NCCC1=CCCCC1` (stereo unspecified), the inhibition is 17.9% (inactive).

Consider `C=CCOc1ccc(/C=C2\C(=N)N3N=C(S(=O)(=O)CC)SC3=NC2=O)cc1OC`, for which the inhibition was 28.5% (inactive).

Regarding `COC(=O)c1sccc1NC(=O)CSc1ccccc1NS(=O)(=O)c1ccccc1Cl`, the inhibition is 26% (inactive).

`CN(C(=O)COc1ccccc1C(=O)NCCc1ccccc1)c1ccccc1`: the inhibition is -25.8% (inactive).

Consider `COc1ccc(-c2coc3c(C)c4oc(=O)c(CCC(=O)O)c(C)c4cc23)cc1`, for which the inhibition is 5.8% (inactive).

For the compound `O=C(Nc1cccc(C(F)(F)F)c1)C1CCN(S(=O)(=O)c2ccc(N3CCCC3=O)cc2)CC1`, the inhibition was 34.8% (inactive).

As to `COC(=O)CCn1nnc(-c2cccs2)n1`, the inhibition is 6.8% (inactive).

As for `CCN(CCCNC(=O)C1CCN(S(=O)(=O)N2CCC3(CC2)OCCO3)CC1)c1ccccc1`, the inhibition was 5.4% (inactive).

As for `COc1ccc(Nc2cc(Nc3ccccc3)ncn2)cc1`, the inhibition was -87% (inactive).

Regarding `CCOC(=O)c1ccc(CC(=O)c2ccc(O)c(O)c2O)o1`, the inhibition is 8.3% (inactive).

Take `Cn1c(=O)c(C(=O)Nc2cnccn2)c(O)c2ccccc21`: the inhibition was -39.4% (inactive).

Take `O=C(NCCNc1ccc(Cl)cc1[N+](=O)[O-])c1ccccc1F`: the inhibition was -16.6% (inactive).

Take `COc1ccc(OC)c(S(=O)(=O)N(C)CC(=O)Nc2ccc3c(c2)OCO3)c1`: the inhibition was 4.6% (inactive).

As for `COC(=O)c1sc(S(=O)(=O)N2CCC(C(=O)O)CC2)c(C(=O)OC)c1C`, the inhibition is -0.8% (inactive).

With `COc1ccc(/C=N/n2c(C)nc3ccccc3c2=O)cc1`, the inhibition was -11.4% (inactive).

Turning to `O=C(Nc1ccc2c(c1)OC1(CCCC1)O2)C1CC1`, the inhibition is -19.4% (inactive).

Consider `Cc1nn(-c2ccccc2)c(Cl)c1/C=N/NC(=O)OC(C)(C)C`, for which the inhibition is -73.9% (inactive).

For the compound `COc1ccc(-n2nc(C(=O)NCC(=O)N3CCN(Cc4ccccc4)CC3)c3ccccc3c2=O)cc1`, the inhibition is -1.4% (inactive).

In the case of `O=C(CN1CCCCCCC1)N/N=C/c1ccc([N+](=O)[O-])o1`, the inhibition was 67.4% (active).

Take `Cc1ccc(C(=O)Nc2cccc(C(F)(F)F)c2)cc1Nc1ccccn1`: the inhibition is -0.8% (inactive).

On to `Cc1nc2scc(C)n2c(=O)c1S(=O)(=O)Nc1ccc(N2CCOCC2)c(Cl)c1`, for which the inhibition was 51.2% (active).

Take `CSc1nc(Oc2ccc3ccccc3c2)c2ccccc2n1`: the inhibition is -0.5% (inactive).

Regarding `CCCc1sc(N/N=C/c2ccccn2)nc1-c1ccc(Br)cc1`, the inhibition is -44.6% (inactive).

In the case of `Cc1cnn(-c2cc(N/N=C/c3ccc(F)cc3)ncn2)c1`, the inhibition was -26.9% (inactive).

Take `CCCC(=O)N(CCN1CCOCC1)c1nc2c(C)ccc(C)c2s1`: the inhibition was 10.7% (inactive).

`CCOC(=O)CSc1nc2sc3c(c2c(=O)[nH]1)CCCC3`: the inhibition was 8.9% (inactive).
